The panel holds about 79,000 compounds, 15% with a hit somewhere; the sample as a whole holds those more often. Values without a mark were called inactive. Active and inactive are the calls of the source. Cut-off read from the data, not from the text of the source: active = growth inhibition above about 70%; inactive = the rest.
How the values were obtained:
[1] = NCI Yeast Anticancer Drug Screen. Data for the rad50 strain (AID 155);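 note: 0% = growth of vehicle-only cultures of the same strain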; details: S. cerevisiae rad50 strain growth inhibition, hits give high values
How it was run: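 A DNA repair-deficient yeast mutant serves as the test organism; compound-induced growth inhibition is calculated against vehicle-treated cells.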

[2] = NCI Yeast Anticancer Drug Screen. Data for the mec2-1 strain (AID 157); details: S. cerevisiae mec2-1 strain, hits give high values
How it was run: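 Yeast mec2-1 mutant treated with compound. Readout: growth inhibition vs vehicle controls.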

[3] = NCI Yeast Anticancer Drug Screen. Data for the sgs1 mgt1 strain (AID 161);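 note: 0% = growth of cultures given vehicle only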; details: S. cerevisiae sgs1 mgt1 strain, hits give high values
How it was run: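 Test agents were incubated with a DNA-repair-mutant yeast strain. Growth was then read and compared against vehicle-treated controls.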

[4] = NCI Yeast Anticancer Drug Screen. Data for the cln2 rad14 strain (AID 165);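 note: 0% = growth equal to vehicle treated cultures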; details: S. cerevisiae cln2 rad14 strain, hits give high values
How it was run: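 cln2 rad14 yeast strain; compound exposure; growth inhibition read vs vehicle controls.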

[5] = NCI Yeast Anticancer Drug Screen. Data for the bub3 strain (AID 167); details: S. cerevisiae bub3 mutant strain, hits give high values
How it was run: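 Inhibition values come from growth of compound-treated mutant yeast normalised to vehicle-treated controls.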

[6] = NCI Yeast Anticancer Drug Screen. Data for the mlh1 rad18 strain (AID 175); details: S. cerevisiae mlh1 rad18 strain growth inhibition, hits give high values
How it was run: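 Yeast w/ defined DNA-repair lesions; compound exposure; growth vs vehicle controls → % inhibition.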

[7] = at 5.0 µM (retest, dose inferred, filed as 0.5)
[8] = at 50.0 µM (retest, dose inferred, filed as 5.0)

COc1ccc(CCBr)cc1
growth inhibition [1, 7]: -1% | growth inhibition [1, 8]: -17% | growth inhibition ([1]; at 50.0 µM): 14.7% | growth inhibition [2, 7]: -23% | growth inhibition [2, 8]: -13% | growth inhibition ([2]; at 50.0 µM): 14% | growth inhibition [3, 7]: -15% | growth inhibition [3, 8]: -7% | growth inhibition ([3]; at 50.0 µM): 22.2% | growth inhibition [4, 7]: 17% | growth inhibition [4, 8]: -1% | growth inhibition ([4]; at 50.0 µM): 0.5% | growth inhibition [5, 7]: -17% | growth inhibition [5, 8]: -7% | growth inhibition ([5]; at 50.0 µM): 18.1% | growth inhibition [6, 7]: -27% | growth inhibition [6, 8]: -41% | growth inhibition ([6]; at 50.0 µM): 15.2%

CCOC(=O)C(=O)N1C(C)=C(C(=O)OCC)CC(C(=O)OCC)=C1C
growth inhibition [1, 7]: 35% | growth inhibition [1, 8]: 44% | growth inhibition ([1]; at 50.0 µM): -24.6% | growth inhibition [2, 7]: 18% | growth inhibition [2, 8]: 19% | growth inhibition ([2]; at 50.0 µM): -26.2% | growth inhibition [3, 7]: 30% | growth inhibition [3, 8]: 32% | growth inhibition ([3]; at 50.0 µM): -17.8% | growth inhibition [4, 7]: 29% | growth inhibition [4, 8]: 18% | growth inhibition ([4]; at 50.0 µM): -34% | growth inhibition [5, 7]: 27% | growth inhibition [5, 8]: 25% | growth inhibition ([5]; at 50.0 µM): -8.45% | growth inhibition [6, 7]: 32% | growth inhibition [6, 8]: 31% | growth inhibition ([6]; at 50.0 µM): -44.1%

COc1ccc(-c2nc(C)[nH]c(=O)c2Cc2c(O)ccc3ccccc23)cc1
growth inhibition [1, 7]: 3% | growth inhibition [1, 8]: 50% | growth inhibition ([1]; at 50.0 µM): 98.5% (active) | growth inhibition [2, 7]: -4% | growth inhibition [2, 8]: 4% | growth inhibition ([2]; at 50.0 µM): 10.3% | growth inhibition [3, 7]: 1% | growth inhibition [3, 8]: 8% | growth inhibition ([3]; at 50.0 µM): 97.8% (active) | growth inhibition [4, 7]: 4% | growth inhibition [4, 8]: 7% | growth inhibition ([4]; at 50.0 µM): 22% | growth inhibition [5, 7]: 0% | growth inhibition [5, 8]: 1% | growth inhibition ([5]; at 50.0 µM): 4.45% | growth inhibition [6, 7]: 2% | growth inhibition [6, 8]: 2% | growth inhibition ([6]; at 50.0 µM): 97% (active)

O=C1C(c2c[nH]c3ccccc23)=Nc2ccc(Br)cc21
growth inhibition [1, 7]: 19% | growth inhibition [1, 8]: 33% | growth inhibition ([1]; at 50.0 µM): 86.8% (active) | growth inhibition [2, 7]: 26% | growth inhibition [2, 8]: 35% | growth inhibition ([2]; at 50.0 µM): 61.4% | growth inhibition [3, 7]: 25% | growth inhibition [3, 8]: 29% | growth inhibition ([3]; at 50.0 µM): 73% (active) | growth inhibition [4, 7]: 15% | growth inhibition [4, 8]: 34% | growth inhibition ([4]; at 50.0 µM): 53.5% | growth inhibition [5, 7]: 45% | growth inhibition [5, 8]: 53% | growth inhibition ([5]; at 50.0 µM): 90% (active) | growth inhibition [6, 7]: 24% | growth inhibition [6, 8]: 35% | growth inhibition ([6]; at 50.0 µM): 83.7% (active)

Cc1c(O)c(Br)c(Br)c(Br)c1Br
growth inhibition [1, 7]: 82% (active) | growth inhibition [1, 8]: 94% (active) | growth inhibition ([1]; at 50.0 µM): 95.5% (active) | growth inhibition [2, 7]: 78% (active) | growth inhibition [2, 8]: 97% (active) | growth inhibition ([2]; at 50.0 µM): 87.1% (active) | growth inhibition [3, 7]: 81% (active) | growth inhibition [3, 8]: 96% (active) | growth inhibition ([3]; at 50.0 µM): 96.1% (active) | growth inhibition [4, 7]: 93% (active) | growth inhibition [4, 8]: 96% (active) | growth inhibition ([4]; at 50.0 µM): 94.7% (active) | growth inhibition [5, 7]: 84% (active) | growth inhibition [5, 8]: 96% (active) | growth inhibition ([5]; at 50.0 µM): 93% (active) | growth inhibition [6, 7]: 87% (active) | growth inhibition [6, 8]: 95% (active) | growth inhibition ([6]; at 50.0 µM): 94.1% (active)

COc1ccc(C2NCc3c(sc4c3CCCC4)-n3cccc32)cc1 (stereo not given)
growth inhibition [1, 7]: -4% | growth inhibition [1, 8]: 43% | growth inhibition ([1]; at 50.0 µM): 57.1% | growth inhibition [2, 7]: -2% | growth inhibition [2, 8]: 31% | growth inhibition ([2]; at 50.0 µM): 11.8% | growth inhibition [3, 7]: -13% | growth inhibition [3, 8]: 84% (active) | growth inhibition ([3]; at 50.0 µM): 93.2% (active) | growth inhibition [4, 7]: -5% | growth inhibition [4, 8]: 53% | growth inhibition ([4]; at 50.0 µM): 57.9% | growth inhibition [5, 7]: 0% | growth inhibition [5, 8]: 54% | growth inhibition ([5]; at 50.0 µM): 18.7% | growth inhibition [6, 7]: -7% | growth inhibition [6, 8]: 87% (active) | growth inhibition ([6]; at 50.0 µM): 77% (active)

Cc1cc(Br)cc(C(=O)Cl)c1O
growth inhibition [1, 7]: -159% | growth inhibition [1, 8]: -90% | growth inhibition ([1]; at 50.0 µM): 32.5% | growth inhibition [2, 7]: -51% | growth inhibition [2, 8]: -24% | growth inhibition ([2]; at 50.0 µM): 22% | growth inhibition [3, 7]: -68% | growth inhibition [3, 8]: -54% | growth inhibition ([3]; at 50.0 µM): 30.2% | growth inhibition [4, 7]: -69% | growth inhibition [4, 8]: -11% | growth inhibition ([4]; at 50.0 µM): 28.7% | growth inhibition [5, 7]: -74% | growth inhibition [5, 8]: -47% | growth inhibition ([5]; at 50.0 µM): 5.9% | growth inhibition [6, 7]: -150% | growth inhibition [6, 8]: -67% | growth inhibition ([6]; at 50.0 µM): 34.7%

Oc1ccc(SCc2cc(O)ccc2O)cc1
growth inhibition [1, 7]: 9% | growth inhibition [1, 8]: 93% (active) | growth inhibition ([1]; at 50.0 µM): 86% (active) | growth inhibition [2, 7]: 8% | growth inhibition [2, 8]: 73% (active) | growth inhibition ([2]; at 50.0 µM): 91.2% (active) | growth inhibition [3, 7]: -17% | growth inhibition [3, 8]: 48% | growth inhibition ([3]; at 50.0 µM): 84.5% (active) | growth inhibition [4, 7]: -13% | growth inhibition [4, 8]: 69% | growth inhibition ([4]; at 50.0 µM): 66% | growth inhibition [5, 7]: -26% | growth inhibition [5, 8]: 73% (active) | growth inhibition ([5]; at 50.0 µM): 86.7% (active) | growth inhibition [6, 7]: 10% | growth inhibition [6, 8]: 86% (active) | growth inhibition ([6]; at 50.0 µM): 82.1% (active)

FC(F)(F)c1cccc(Nc2ccc3cnc4ccccc4c3c2)c1
growth inhibition [1, 7]: 6% | growth inhibition [1, 8]: 92% (active) | growth inhibition ([1]; at 50.0 µM): 94.7% (active) | growth inhibition [2, 7]: -19% | growth inhibition [2, 8]: 97% (active) | growth inhibition ([2]; at 50.0 µM): 95.2% (active) | growth inhibition [3, 7]: -1% | growth inhibition [3, 8]: 97% (active) | growth inhibition ([3]; at 50.0 µM): 96.6% (active) | growth inhibition [4, 7]: -5% | growth inhibition [4, 8]: 95% (active) | growth inhibition ([4]; at 50.0 µM): 92.5% (active) | growth inhibition [5, 7]: -2% | growth inhibition [5, 8]: 95% (active) | growth inhibition ([5]; at 50.0 µM): 95.2% (active) | growth inhibition [6, 7]: 17% | growth inhibition [6, 8]: 95% (active) | growth inhibition ([6]; at 50.0 µM): 93.3% (active)

CC(=O)Oc1c2c(c(C)c3ccccc13)C(=O)c1cccnc1C2=O
growth inhibition [1, 7]: 6% | growth inhibition [1, 8]: 4% | growth inhibition ([1]; at 50.0 µM): 98.4% (active) | growth inhibition [2, 7]: 6% | growth inhibition [2, 8]: 5% | growth inhibition ([2]; at 50.0 µM): 98.8% (active) | growth inhibition [3, 7]: 5% | growth inhibition [3, 8]: 6% | growth inhibition ([3]; at 50.0 µM): 98.7% (active) | growth inhibition [4, 7]: 10% | growth inhibition [4, 8]: 0% | growth inhibition ([4]; at 50.0 µM): 97.8% (active) | growth inhibition [5, 7]: 4% | growth inhibition [5, 8]: -1% | growth inhibition ([5]; at 50.0 µM): 98.2% (active) | growth inhibition [6, 7]: 3% | growth inhibition [6, 8]: 2% | growth inhibition ([6]; at 50.0 µM): 98.6% (active)

From PubChem BioAssay (NCI)
